Source: PubChem (The Scripps Research Institute Molecular Screening Center)
Rows were chosen to be rich in hits. Some 3.2% of all compounds tested hit in one or more screens of this group.
MsrA act: activators of bovine methionine sulfoxide reductase A. AID 602163. purified bovine MsrA, absorbance read-out. actives 0.3% (n = 360,000). activation, % at 10.6 µM; in the data active = activation above about 7.5%
PG9 binder: PG9 antibody binding by small molecule. actives 0.43% (n = 360,000). inhibition, % at 6.7 µM. TR-FRET gp120-PG9 antibody binding; in the data active = inhibition above about 8.5%
rCAG binder: r(CAG) repeat RNA binding; TO-PRO-1 dye displacement fluorescence; inhibition, % at 3 µM; actives 1.3% (n = 370,000); AID 651821;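 active = inhibition above the plate cutoff, the mean of all test compounds on that plate plus 3 SD, cut at about 35% in these data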;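 note: higher means more dye released from RNA so lower well fluorescence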
MsrA inhibitor: inhibits bovine methionine sulfoxide reductase A | purified bovine MsrA, absorbance read-out | inhibition, % at 15.5 µM | actives 0.75% (n = 360,000); in the data active = inhibition above about 4.5%
HGIII-sPLA2 inh: Blocks human group III sPLA2 activity. Q9NZ20. QFRET BODIPY PC-A2 liposome hydrolysis, fluorescence. inhibition, % at 12.2 µM. actives 0.56% (n = 370,000). AID 743126;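 active = inhibition above mean plus 3 SD of compounds lying within the high and low control bounds, cut at about 19% in these data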
Target sequence (Q9NZ20 whole entry, looked up): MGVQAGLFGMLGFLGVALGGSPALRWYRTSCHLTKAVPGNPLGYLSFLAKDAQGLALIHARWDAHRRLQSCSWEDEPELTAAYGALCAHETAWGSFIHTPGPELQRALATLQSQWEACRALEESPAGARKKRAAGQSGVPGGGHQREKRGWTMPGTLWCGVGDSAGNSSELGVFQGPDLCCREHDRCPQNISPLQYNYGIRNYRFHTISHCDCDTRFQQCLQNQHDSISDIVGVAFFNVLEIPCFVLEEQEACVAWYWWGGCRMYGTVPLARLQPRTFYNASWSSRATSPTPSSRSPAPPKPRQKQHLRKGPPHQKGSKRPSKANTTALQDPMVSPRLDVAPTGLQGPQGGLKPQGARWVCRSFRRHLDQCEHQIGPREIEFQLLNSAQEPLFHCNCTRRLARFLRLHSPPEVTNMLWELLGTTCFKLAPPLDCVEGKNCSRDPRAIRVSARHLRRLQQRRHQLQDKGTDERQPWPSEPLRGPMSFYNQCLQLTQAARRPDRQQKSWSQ
rCAG bind conf: r(CAG) RNA repeat binding, confirmation; actives 70% (n = 4,300); shares compounds with rCAG binder; inhibition, % at 3 µM; AID 652065; TO-PRO-1 dye displacement fluorescence;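 active = inhibition above a per-plate cutoff, the mean inhibition of sample wells plus 3 SD, cut at about 35% in these data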;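 note: loss of TO-PRO-1 fluorescence as compound displaces dye from 1x1 AA loop RNA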
DNA CAG counter: counter-screen for rCAG RNA binders: DNA CAG dye complex inhibitors; shares compounds with rCAG binder; d(CAG) DNA oligo TO-PRO-1 dye displacement, fluorescence; inhibition, % at 3 µM; actives 94% (n = 4,300); AID 652068;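 active = inhibition above its plate's cutoff, the mean test-well inhibition plus 3 SD, cut at about 4.8% in these data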;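 note: hits displace the dye from DNA and so lower well fluorescence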
DNA CAG DR: disrupts DNA CAG TO-PRO-1 complex in dose response | shares compounds with rCAG binder | DNA CAG/GTC duplex TO-PRO-1 dye displacement fluorescence | IC50, µM | actives 20% (n = 250) | AID 686960; in the data active = IC50 below about 10 µM
A number is an active result; n = inactive; x = not tested or not shown.

SMILES	MsrA act	PG9 binder	rCAG binder	MsrA inhibitor	HGIII-sPLA2 inh	rCAG bind conf	DNA CAG counter	others
Cc1cc(-c2n[nH]c(=S)n2N=Cc2ccc(-c3ccccc3)cc2)n[nH]1	x	x	41.5	x	n	35.3	8.9
CCOc1cc(/C=C2\SC(=N)N(c3nonc3N)C2=O)ccc1OCC(N)=O	n	n	n	n	n	x	x
COc1cc(/C=C(\C#N)C(=O)NCc2ccccc2)ccc1OCc1ccc(C(=O)O)cc1	n	n	43.5	n	n	n	5.9
Cc1ccc(NC2CCCN(C(=O)CSc3ccncc3)C2)cc1C (stereo not given)	n	n	n	n	n	x	x
CC1(C(=O)NS(=O)(=O)c2cccs2)CCN1C(=O)c1ccccc1CCc1ccccc1 (stereo not given)	n	n	43.8	n	n	n	7.0
COc1ccc2c(c1)CCCN2C(=O)C1CCCN(S(=O)(=O)c2ccc(Br)s2)C1 (stereo not given)	x	x	n	x	n	x	x
COc1ccc2c(c1)c1ccc3c(c1n2C)C(=O)C=CC3=O	n	n	53.6	n	n	n	8.3
Cc1noc(NS(=O)(=O)c2ccc(NC(=O)c3ccccc3NS(=O)(=O)c3ccc(F)cc3)cc2)c1C	n	n	68.3	n	n	56.1	20.9
CCOC(=O)N1CCN(C(=O)CNC(=O)c2nn(-c3ccc(OC)c(Cl)c3)c(=O)c3ccccc23)CC1	n	n	39	n	n	n	n
O=C(OCc1cn(Cc2ccc(F)c(F)c2)nn1)N1CCCC1	x	x	n	x	n	x	x
O=c1[nH]n2c(=O)c3c([nH]c2c1N=Nc1cccc(Cl)c1)CCC3	n	n	84.7	n	n	72.8	30.9	DNA CAG DR=8.41
Cc1cc(NC(=O)CSc2nnc(-c3ccncc3)n2Cc2ccccc2)n(-c2ccccc2)n1	n	n	n	n	n	x	x
Brc1ccc(N/N=C(/N=Nc2nn[nH]n2)c2ccccc2)cc1	n	n	95	n	n	92	67
O=C1C(=Cc2ccco2)CCC1=Cc1ccco1	n	n	66	n	n	78	44
O=C(O)/C(=C\c1ccccc1OC(F)F)c1ccc(-c2ccccc2)cc1	n	n	48	n	n	42	13
Cc1cccc(S(=O)(=O)NCCNS(=O)(=O)c2cccc(C)c2)c1	n	n	n	n	n	x	x
Cc1ccsc1C=Nn1c(-c2n[nH]c3c2CCC3)n[nH]c1=S	x	x	n	x	n	x	x
Nn1c(SCC(=O)Nc2nccs2)nnc1-c1cc(-c2ccc(F)cc2)n[nH]1	x	x	n	x	n	x	x
CCn1c2ccccc2c2cc(NC(=O)COC(=O)c3cccc(F)c3)ccc21	x	x	n	x	n	x	x
CN(C)C=Nc1nc2c(Br)ccc(Br)c2cc1C(=O)NCC(C)(C)C	x	x	n	x	n	x	x
COc1ccc(-c2nn(-c3ccccc3)cc2C(=O)Nc2ccc(C(=O)O)cc2)cc1OC	n	n	n	n	n	x	x
COc1ccccc1NS(=O)(=O)c1cccc(-n2c(O)c(C=Nc3ccccc3C(=O)O)c3ccccc3c2=O)c1	n	n	91	n	n	91	73
Cc1cc(F)ccc1S(=O)(=O)Nc1ccccc1C(=O)Nc1ccc2[nH]c(=O)[nH]c2c1	n	n	61.0	n	n	63.4	25.9
Cc1ccc(S(=O)(=O)N2[C@@H](c3cccc(Cl)c3)C(C(=O)O)=CC[C@H]2c2cccc(Cl)c2)cc1	n	n	n	n	n	x	x
O=C(N/N=C/c1ccco1)c1cccc(N2CCCC2=O)c1	n	n	n	n	n	x	x
COc1ccc(/C=N/NC(=S)Nc2ccccc2[N+](=O)[O-])cc1O	n	n	38	n	20	n	11
